Test results taken from PubChem BioAssay (NCATS).
Records with an inconclusive call do not appear. Calls of active or inactive are those of the source. Calls come from the whole dose curve; as a rule, active = well fitted inhibition curve with a large enough effect; inconclusive = small, poorly fitted or top-dose-only effect; inactive = flat fitted curve, though single readings scatter.

Columns and labels:
[1] = target: Glutathione peroxidase 1 (Homo sapiens) (UniProt P07203); experiment: Primary qHTS Assay for Inhibitors of Recombinant Selenoprotein Glutathione Peroxidase 1 (GPX1) (AID 1845191); note: nearly all actives have a fitted effect of over 65% in size
Sequence of Glutathione peroxidase 1 (Homo sapiens) (P07203 whole entry, looked up): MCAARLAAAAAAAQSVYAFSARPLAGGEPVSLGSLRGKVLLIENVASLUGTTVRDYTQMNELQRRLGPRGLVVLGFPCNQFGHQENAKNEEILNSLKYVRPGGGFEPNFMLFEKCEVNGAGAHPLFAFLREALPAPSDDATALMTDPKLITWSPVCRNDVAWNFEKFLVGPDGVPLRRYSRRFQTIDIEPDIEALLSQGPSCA
How it was run: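 10 nM GPX1 + cpd, 30 min RT; start w/ 1 mM GSH, 0.5 mM cumene hydroperoxide, 0.5 mM NADPH, 100 nM GR, 0.01% BSA; buffer 50 mM Tris-HCl pH 7.5, 2 mM EDTA, 150 mM NaCl; Fl 340/450, 0 & 15 min.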

[2] = target: Phospholipid hydroperoxide glutathione peroxidase GPX4 (Homo sapiens) (UniProt P36969); experiment: Primary qHTS Assay for Inhibitors of Recombinant Selenoprotein Glutathione Peroxidase 4 (GPX4) (AID 1845192); note: series mostly up to about 50 µM; nearly all actives have a fitted effect of over 65% in size
Sequence of Phospholipid hydroperoxide glutathione peroxidase GPX4 (Homo sapiens) (P36969 whole entry, looked up): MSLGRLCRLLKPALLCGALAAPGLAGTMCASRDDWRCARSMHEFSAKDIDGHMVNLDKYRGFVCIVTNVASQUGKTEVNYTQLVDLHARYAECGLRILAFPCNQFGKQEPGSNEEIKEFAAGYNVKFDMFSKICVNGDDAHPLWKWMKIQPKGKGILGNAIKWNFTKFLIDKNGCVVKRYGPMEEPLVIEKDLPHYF
How it was run: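 NADPH consumption, followed by fluorescence at 340/450 nm between 0 and 15 min, reports GPX4 activity via coupled glutathione reductase (100 nM). Enzyme 200 nM was pre-exposed to compound 30 min; 0.5 mM cumene hydroperoxide and 1 mM GSH served as substrates.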

[3] = target: Luciferin 4-monooxygenase (Photinus pyralis) (UniProt P08659); experiment: Primary firefly luciferase (FLuc) qHTS assay for identification of artifact compounds. (AID 1845220); note: nearly all actives have a fitted effect of over 60% in size
How it was run: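 Compounds sat 15 min at room temperature with 10 uM luciferin and 10 uM ATP (pH 7.6 Tris acetate). Firefly luciferase (10 nM final) was then added, and luminescence was read 5 min later. Data normalized to no-enzyme and DMSO controls were Hill-fitted.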

Measured: Potency

COc1ccc2c(c1)O[C@H](O[C@@H]1O[C@H](CO)[C@@H](O)[C@H](O)[C@H]1O)C(=O)N2
inactive: [1] | [2] | [3]

Nc1ncnc2c1ncn2[C@H]1CCCO1
inactive: [1] | [2] | [3]

O=c1c2cccnc2n(-c2cccc([N+](=O)[O-])c2)c(=O)n1Cc1ccncc1
inactive: [1] | [2] | [3]

CC(C)(OC1OC(CO)C(O)C(O)C1O)C1CCC(O)(CO)C2CC(O)C(C)(O)C2C1 (stereo not given)
inactive: [1] | [2] | [3]

C=C1CC[C@H]2[C@@](C)(CCC[C@@]2(C)C(=O)O)[C@@H]1CCC(C)CCO (stereo not given in full)
inactive: [1] | [2] | [3]

C=C1CC/C=C(/CO)C(=O)C[C@@H]2[C@@H]1CC2(C)C
inactive: [1] | [2] | [3]

C/C(=C\CO)CC/C=C(\C)C(=O)O[C@H]1[C@H](OC2OC=C(C(=O)O)C3CCC(C)(O)C23)O[C@H](CO)[C@@H](O)[C@@H]1O (stereo not given in full)
inactive: [1] | [2] | [3]

C[C@@]12C[C@]3(O)O[C@H](O1)[C@]1(COC(=O)c4ccccc4)[C@H]3C[C@@]12O[C@@H]1O[C@H](COC(=O)c2ccccc2)[C@@H](O)[C@H](O)[C@H]1O
inactive: [1] | [2] | [3]

COc1cc(/C=C/C(=O)OC(C)(C)C(OC2OC(CO)C(O)C(O)C2O)C(=O)OCc2ccc(OC3OC(CO)C(O)C(O)C3O)cc2)ccc1O (stereo not given)
inactive: [1] | [2] | [3]

CC1=C2[C@@H]([C@H](C)CC[C@H]2/C=C(\C)C(=O)O)[C@H](O)C1
inactive: [1] | [2] | [3]
